LmPK inh: blocks Leishmania mexicana pyruvate kinase activity | Q27686 | Potency, µM (titrated, usually from 57.5 µM), inactives show at the highest dose activity change, negative = inhibition, hits mostly inhibitors | 290,000 compounds, 0.37% hits | purified LmPK, Kinase-Glo ATP luminescence, 1 h | AID 1721; further: potency means the concentration at half of the fitted maximal effect; on the % scale 0 is the no-effect control and ±100 the full control effect
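Kinase-Glo luminescence read after 1 h RT reaction of 0.1 nM LmPK with 0.5 mM PEP and 0.1 mM ADP. Activity scaled between uninhibited and enzyme-free controls.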
Tb PYK inh: blocks Trypanosoma brucei pyruvate kinase | TbPYK enzyme, Kinase-Glo Plus ATP luminescence, 45 min | Q57TT1 | AID 624173 | 410,000 compounds, 0.12% hits | Potency, µM (highest dose often 76.8 µM), without a hit: at the highest dose activity, negative = inhibition, usual class: inhibitors; further: potency means the concentration at half of the fitted maximal effect; on the % scale 0 is the no-effect control and ±100 the full control effect; nearly all actives have a fitted effect of over 50% in size
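In this concentration-response screen, enzyme-free wells defined baseline while DMSO plates tracked drift. Each reaction combined TbPYK, substrate, compound and 130 uM ADP for 45 min at room temperature. Kinase-Glo Plus luminescence gave the signal.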
Shiga toxin inh: Shiga toxin inhibition; AID 2315; inhibition, % at 38.7 µM; 290,000 compounds, 9.2% hits; Vero cells, Shiga toxin protein synthesis inhibition reporter; in the data active means inhibition mostly above about 28%, no sharp cut-off; inactive means mostly below about 43%; further: 0% is about no effect
CHX counter: counter-screen hit for Shiga toxin inhibitors, cycloheximide. max response, %. 300,000 compounds, 12% hits. cell reporter, cycloheximide protein synthesis inhibition counterscreen; in the data active means max response mostly above about 13%, no sharp cut-off; inactive means mostly below about 14%; further: read at 38.3 µM for the half of the compounds with a filed dose; 0% is about no effect
RE007 growth inh: less growth of the S. pombe RE007 Vpr strain; 360,000 compounds, 0.21% hits; AID 651644; S. pombe RE007 Vpr strain, BacTiter-Glo ATP luminescence, 24 h; Potency, µM (titrated, usually from 92.2 µM), inactives show at the highest dose activity change, negative = less growth, usual class: inhibitors; active means well fitted falling curve with a large enough effect; inconclusive means small, poorly fitted or top-dose-only effect; inactive means no such curve, though single readings can be large or run the other way; further: potency means the concentration at half of the fitted maximal effect; on the % scale 0 is the no-effect control and ±100 the full control effect; nearly all actives have a fitted effect of over 50% in size
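Fission yeast strain RE007, carrying one chromosomally integrated HIV-1 vpr copy, was seeded at OD 0.01 in PMG+AL medium with 23 nL pinned compound. After 24 h at 30 °C and 99% humidity, viability was read by BacTiter-Glo luminescence.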
Giardia FBPA inh: inhibitors of Giardia lamblia fructose-1,6-bisphosphate aldolase; A8B2U2; purified Giardia FBPA; Potency, µM (titrated, usually from 59.6 µM), for inactives: top-dose activity, negative = inhibition, hits mostly inhibitors; 290,000 compounds, 0.71% hits; AID 2451; further: potency means the concentration at half of the fitted maximal effect; on the % scale 0 is the no-effect control and ±100 the full control effect; nearly all actives have a fitted effect of over 55% in size
Target sequence (A8B2U2 whole entry, looked up): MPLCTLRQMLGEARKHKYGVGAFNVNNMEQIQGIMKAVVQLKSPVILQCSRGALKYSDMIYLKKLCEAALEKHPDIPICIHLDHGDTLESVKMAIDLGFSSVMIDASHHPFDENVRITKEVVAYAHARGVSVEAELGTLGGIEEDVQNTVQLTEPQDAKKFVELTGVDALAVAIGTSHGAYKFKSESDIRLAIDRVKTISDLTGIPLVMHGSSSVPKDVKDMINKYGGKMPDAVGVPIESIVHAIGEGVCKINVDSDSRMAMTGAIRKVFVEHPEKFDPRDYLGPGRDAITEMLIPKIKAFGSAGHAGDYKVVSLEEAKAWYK
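Giardia FBPA (40 nM reagent) was preincubated 10 min at RT with compound (up to 57.5 uM final), then substrate plus GAPDH/TPI/NAD/arsenate coupling system with diaphorase/resazurin was added; resorufin fluorescence (525/598 nm) was read after 20 min.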
Numbers without * were called inactive; u = inconclusive; x = not tested or not shown; + = active, no number; [ ] = dose if it differs, or a comment. This is one part of a sample in which hits are shown more often than they occur. Unless noted, the call rests on the fitted dose curve; in most records, active means well fitted curve in the direction sought with a large enough effect; inconclusive means small, poorly fitted or top-dose-only effect, or another doubt; inactive means no such curve, though single readings can be large; an effect the other way counts as inactive or inconclusive.

SMILES	LmPK inh	Tb PYK inh	Shiga toxin inh	CHX counter	RE007 growth inh	Giardia FBPA inh
O=C(O)CSCC(=O)Nc1ccccc1	x	-4%	x	x	0%	x
COC(=O)N/N=C/c1cn(CCOc2ccc(OC)cc2)c2ccccc12	1%	7%	21	1	1%	0%
O=C(Nc1ccc(N2CCOCC2)nc1)c1ccc(Cl)cc1	-1%	-19%	49*	16*	2%	-1%
CCSc1nc2nccnc2c(=O)[nH]1	x	0%	x	x	8%	x
Cc1ccc(S(=O)(=O)N2[C@@H](CO)CO[C@H]2CC(=O)c2cccs2)cc1	x	x	x	x	26%	x
Cc1[nH]c(=O)sc1C(=O)NCc1ccc([N+](=O)[O-])cc1	x	0%	x	x	-20%[18.4 µM]	x
C[n+]1c2ccccc2nc2ccc(NCCO)cc21	-2%	u	-1	13*	3.5µM*	u
Cc1ccsc1/C=N/NC(=O)C(N)=O	1%	-15%	73	35*	17%	-3%
COc1cc2c(cc1OC)C(COc1ccccc1OC)N(C(=O)c1ccccc1OC)CC2 (configuration not stated)	x	-4%	x	x	x	x
Cc1cc(C)c(NN=c2c(=O)c3ccccc3c2=O)c(C)c1	-4%	2%	7	30*	u	0%
COc1cccc(/C=N/NC(=S)NC2CC3CCC2C3)c1OC (configuration not stated)	-1%	-2%	-5	-1	7%	-1%
Cc1cccc(NC(=O)/C(C#N)=C/c2ccc(Cl)cc2)n1	-4%	-3%	13	1	4%	-4%
CCOc1nc(-c2ccccc2)ccc1-c1noc(-c2ccc(C)cc2)n1	x	6%	x	x	x	x
CC(=O)Nc1ccc(NC(=O)CCOc2cc(C)ccc2C)cc1	0%	-4%	-6	3	-5%	x
CCSc1nnc(NC(=O)c2cc(OC)c(OC)c(OC)c2)s1	13%	7%	26	-2	2%	-8%
CCOC(=O)c1ccc(NS(C)(=O)=O)cc1	3%	-7%	-12	-4	2%	0%
CCOC(=O)N1CCC(Nc2cc(C)nc3c(-c4ccccc4OC)c(C)nn23)CC1	7%	2%	-4	-2	0%	1%
Cc1ccc(S(=O)(=O)NC(=O)NCCCCNC(=O)NS(=O)(=O)c2ccc(C)cc2)cc1	-1%	4%	-10	-4	-22%	-1%
Cc1ccnc(NC(=O)C(Cc2ccccc2)NC(=O)c2ccccc2)c1 (configuration not stated)	x	0%	x	x	-14%	x
COc1ccc(-n2c(SCC(=O)Nc3ccc4c(c3)OCO4)nc3c([nH]c4ccccc43)c2=O)cc1	x	-7%	x	x	x	x
COc1cc(NC(=O)C/C(C)=N/NC(=O)c2cccs2)c(OC)cc1Cl	-1%	13%	67*	25*	-8%	-16%
COc1ccc(NC(=O)Nc2sc3nc4n(c(=O)c3c2C)CCC(C)CC4)cc1OC (configuration not stated)	x	-3%	x	x	x	x
CCN1CCN(c2ccc(NC(=O)c3ccc(Br)o3)cc2)CC1	0%	4%	111*	43*	1%	1%
CN(c1cccc(NC(=O)c2ccc(C(C)(C)C)cc2)c1)S(C)(=O)=O	10%	4%	42	43*	-1%	-18%
O=c1c2ccccc2[nH]c(=S)n1CCCN1CCN(c2ccccc2F)CC1	0%	-4%	-5	-3	19%	10%
SMILES	LmPK inh	Tb PYK inh	Shiga toxin inh	CHX counter	RE007 growth inh	Giardia FBPA inh
NC(=O)c1ccccc1NC(=O)c1ccccc1Cl	4%	1%	44	11	2%	7%
CCc1ccc(NC(=S)NC(=O)CC(C)C)cc1	-8%	-7%	19*	70*	-19%	2%
OCc1ccccc1SSc1ccccc1CO	x	u	x	x	-10%	x
N/C(=N\OC(=O)c1ccc(Cl)cc1)c1cccnc1	u	-6%	175*	42*	u	4%
COc1cc(C(=S)N2CCCC2)ccc1OCc1ccccc1	1%	2%	66*	30*	-11%	-9%
Cc1noc(C)c1-c1nccc(NC2CC2)n1	x	x	x	x	x	5%
ON=C1c2ccccc2-c2ccccc21	5%	1%	23*	25*	-7%	3%
CCOC(=O)C(=O)Nc1ccc2c(c1)OCO2	-20%	-22%	35	13	17%	5%
O=C(NCc1ccco1)c1cccs1	10%	-1%	-23	7	-1%	-10%
COc1ccc(C(=O)NC(=S)Nc2ccccc2[N+](=O)[O-])cc1OC	1%	-3%	5	-1	3%	u
Cc1cc2oc(C(=O)N(Cc3ccccc3)C3CCS(=O)(=O)C3)cc(=O)c2cc1C (configuration not stated)	x	4%	x	x	x	x
COc1ccc(C(=O)NCCOc2ccccc2Cl)c(OC)c1OC	-1%	-6%	99*	54*	2%	-4%
CC(C)CC(=O)NC(=S)Nc1ccc(N2CCCC2)c(Cl)c1	2%	-1%	57*	18	-3%	0%
O=C(c1cc2cc(F)ccc2[nH]1)N1CCC2(CC1)OCCO2	3%	-1%	50*	30*	-1%	x
CC(=O)Nc1ccc(-c2ccc3nnc(C)n3n2)cc1	8%	-6%	30	0	-6%	-3%
O=C(N/N=C/c1cn(-c2cccs2)nc1-c1ccccc1)c1ccc(O)cc1	-1%	-4%	+	45*	1%	2%
O=C1NC(=S)N/C1=C\c1ccc(N2CCOCC2)cc1	-5%	-18%	61	28*	3%	-8%
CC(=O)Oc1ccc(C(=O)[C@H]2[C@H]3C(=O)N(c4ccc(C)cc4)C(=O)[C@H]3[C@@H]3C=CC=NN32)cc1	-2%	-11%	46*	24*	11%	u
Cc1nc2c(sc3nc4c(cc32)COC(C)(C)C4)c(=O)n1CC(=O)NCc1ccco1	-5%	0%	39*	24*	12%	-1%
COc1ccccc1/C=N/NC(=Nc1ccc(C)cc1)c1nc2ccccc2s1	-1%	x	184*	53*	x	0%
c1ccc(-c2nccc3ccccc23)cc1	x	5%	x	x	-13%	x
COc1cccc(NC(=O)Nc2nc(SC(C)(C)C)ns2)c1	0%	0%	x	25*	-12%	-1%
Cc1ccc(C)c(N2CCN(C(=O)c3ccc4nsnc4c3)CC2)c1	5%	2%	-5	-4	11%	1%
OC[C@H]1O[C@@H](n2cnc3c(Nc4ccccc4)ncnc32)[C@H](O)[C@@H]1O	0%	2%	108*	27	15%	0%
Cc1ccc(O)c(-c2n[nH]c3c2C(c2ccc(F)cc2)N(Cc2ccco2)C3=O)c1 (configuration not stated)	x	-6%	x	x	x	x
Cc1ccccc1C(=O)Nc1ccc(N2CCCC2)cc1	u	u	57*	35*	-11%	u
CN(C)c1ccc([C@@H]2[C@@H]([N+](=O)[O-])[C@H]3C=Cc4ccccc4N3[C@H]2C(=O)c2ccc(Cl)cc2)cc1	-13%	-5%	22*	21*	u	-14%

Assay outcomes: PubChem BioAssay, National Center for Advancing Translational Sciences (NCATS)
